Results published in the supplement of paper PMC6411743.
± gives the standard deviation of the averaged measurements. The full data set covers some 5,400 targets. This sample favours those with the largest changes.

Compound: Nc1nc2c(ncn2[C@@H]2O[C@H](COP(=O)(O)OP(=O)(O)OP(=O)(O)O)[C@@H](O)[C@H]2O)c(=O)[nH]1 [guanosine triphosphate]
Assay: NP40-soluble protein abundance relative to vehicle (solubility fold change) (ratio); higher = more soluble protein in presence of GTP
Method in brief: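 Jurkat crude lysate prepared with a Dounce homogeniser was treated at eight concentrations spanning 0.1 to 10 mM, 10 min at room temperature then 3 min at 37 °C. Solubilisation with 0.8% NP40 and benzonase and ultracentrifugation preceded TMT labelling of the supernatant for LC-MS/MS. Fold change against the detergent-processed vehicle was determined per replicate from vsn-normalised intensities, across three independent experiments.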

Chain of UniProt P22830 (P22830 whole entry, one chain of several): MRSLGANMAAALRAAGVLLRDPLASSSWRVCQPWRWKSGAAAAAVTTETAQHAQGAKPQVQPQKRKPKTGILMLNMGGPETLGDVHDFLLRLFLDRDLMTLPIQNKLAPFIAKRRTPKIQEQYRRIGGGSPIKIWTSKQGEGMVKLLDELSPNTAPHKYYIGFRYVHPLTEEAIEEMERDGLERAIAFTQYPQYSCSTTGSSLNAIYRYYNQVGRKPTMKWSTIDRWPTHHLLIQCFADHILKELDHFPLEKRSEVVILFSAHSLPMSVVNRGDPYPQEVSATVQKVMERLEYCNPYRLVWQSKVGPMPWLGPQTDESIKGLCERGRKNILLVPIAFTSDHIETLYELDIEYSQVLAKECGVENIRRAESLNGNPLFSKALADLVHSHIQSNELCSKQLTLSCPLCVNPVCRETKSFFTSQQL
Chain of UniProt P25705 (P25705 whole entry): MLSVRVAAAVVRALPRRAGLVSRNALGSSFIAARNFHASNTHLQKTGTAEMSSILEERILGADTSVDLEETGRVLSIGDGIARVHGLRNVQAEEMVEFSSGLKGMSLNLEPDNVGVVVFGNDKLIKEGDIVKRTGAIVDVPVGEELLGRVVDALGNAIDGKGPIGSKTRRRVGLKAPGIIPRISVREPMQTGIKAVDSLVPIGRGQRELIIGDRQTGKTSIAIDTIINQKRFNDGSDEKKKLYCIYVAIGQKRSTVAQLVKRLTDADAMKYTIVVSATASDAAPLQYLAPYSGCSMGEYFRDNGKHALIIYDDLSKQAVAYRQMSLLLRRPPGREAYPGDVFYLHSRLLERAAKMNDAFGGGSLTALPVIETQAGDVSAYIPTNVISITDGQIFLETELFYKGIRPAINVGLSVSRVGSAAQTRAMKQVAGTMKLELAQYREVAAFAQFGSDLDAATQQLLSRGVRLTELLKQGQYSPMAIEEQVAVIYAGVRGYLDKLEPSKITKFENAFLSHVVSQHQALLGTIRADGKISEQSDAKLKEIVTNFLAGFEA
Chain of UniProt O60488 (O60488 whole entry, one chain of several): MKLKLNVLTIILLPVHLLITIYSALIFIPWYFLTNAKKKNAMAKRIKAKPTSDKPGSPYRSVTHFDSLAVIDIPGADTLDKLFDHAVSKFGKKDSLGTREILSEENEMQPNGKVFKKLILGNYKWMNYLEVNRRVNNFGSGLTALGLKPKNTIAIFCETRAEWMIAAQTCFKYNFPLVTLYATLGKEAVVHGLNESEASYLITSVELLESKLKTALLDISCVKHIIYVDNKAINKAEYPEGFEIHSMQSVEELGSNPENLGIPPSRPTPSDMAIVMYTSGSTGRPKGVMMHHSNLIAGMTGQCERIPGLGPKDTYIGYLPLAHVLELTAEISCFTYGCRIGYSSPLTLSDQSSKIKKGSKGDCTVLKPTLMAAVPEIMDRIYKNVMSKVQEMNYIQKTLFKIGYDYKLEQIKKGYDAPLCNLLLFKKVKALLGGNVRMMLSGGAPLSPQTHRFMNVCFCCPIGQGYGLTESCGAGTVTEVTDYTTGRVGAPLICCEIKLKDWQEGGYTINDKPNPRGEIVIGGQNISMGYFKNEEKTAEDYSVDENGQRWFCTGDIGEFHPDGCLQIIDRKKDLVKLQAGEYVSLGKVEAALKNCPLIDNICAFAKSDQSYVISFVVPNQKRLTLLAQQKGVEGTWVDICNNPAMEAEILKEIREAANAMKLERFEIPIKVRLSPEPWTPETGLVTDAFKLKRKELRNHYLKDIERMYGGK
Chain of UniProt P04150 (P04150 whole entry): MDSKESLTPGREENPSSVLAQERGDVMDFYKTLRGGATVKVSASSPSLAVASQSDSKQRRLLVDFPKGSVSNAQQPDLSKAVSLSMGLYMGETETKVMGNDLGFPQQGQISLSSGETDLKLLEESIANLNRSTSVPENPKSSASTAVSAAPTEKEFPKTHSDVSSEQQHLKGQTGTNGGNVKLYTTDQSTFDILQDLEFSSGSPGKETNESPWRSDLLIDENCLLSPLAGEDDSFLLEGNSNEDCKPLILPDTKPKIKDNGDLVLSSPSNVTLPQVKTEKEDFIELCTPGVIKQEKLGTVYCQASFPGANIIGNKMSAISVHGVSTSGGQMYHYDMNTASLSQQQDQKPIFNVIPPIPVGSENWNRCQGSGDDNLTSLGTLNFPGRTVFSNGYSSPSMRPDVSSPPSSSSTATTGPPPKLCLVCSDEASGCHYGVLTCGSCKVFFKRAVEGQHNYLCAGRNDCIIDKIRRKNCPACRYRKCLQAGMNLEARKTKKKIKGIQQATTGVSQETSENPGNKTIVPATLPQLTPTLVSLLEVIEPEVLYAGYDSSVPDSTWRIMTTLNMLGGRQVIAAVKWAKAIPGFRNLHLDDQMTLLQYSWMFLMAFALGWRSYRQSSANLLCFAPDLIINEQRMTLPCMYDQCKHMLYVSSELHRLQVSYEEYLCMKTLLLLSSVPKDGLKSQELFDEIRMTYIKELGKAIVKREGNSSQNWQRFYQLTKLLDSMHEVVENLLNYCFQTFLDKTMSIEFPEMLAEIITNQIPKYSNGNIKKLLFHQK
Chain of UniProt P23246 (P23246 whole entry): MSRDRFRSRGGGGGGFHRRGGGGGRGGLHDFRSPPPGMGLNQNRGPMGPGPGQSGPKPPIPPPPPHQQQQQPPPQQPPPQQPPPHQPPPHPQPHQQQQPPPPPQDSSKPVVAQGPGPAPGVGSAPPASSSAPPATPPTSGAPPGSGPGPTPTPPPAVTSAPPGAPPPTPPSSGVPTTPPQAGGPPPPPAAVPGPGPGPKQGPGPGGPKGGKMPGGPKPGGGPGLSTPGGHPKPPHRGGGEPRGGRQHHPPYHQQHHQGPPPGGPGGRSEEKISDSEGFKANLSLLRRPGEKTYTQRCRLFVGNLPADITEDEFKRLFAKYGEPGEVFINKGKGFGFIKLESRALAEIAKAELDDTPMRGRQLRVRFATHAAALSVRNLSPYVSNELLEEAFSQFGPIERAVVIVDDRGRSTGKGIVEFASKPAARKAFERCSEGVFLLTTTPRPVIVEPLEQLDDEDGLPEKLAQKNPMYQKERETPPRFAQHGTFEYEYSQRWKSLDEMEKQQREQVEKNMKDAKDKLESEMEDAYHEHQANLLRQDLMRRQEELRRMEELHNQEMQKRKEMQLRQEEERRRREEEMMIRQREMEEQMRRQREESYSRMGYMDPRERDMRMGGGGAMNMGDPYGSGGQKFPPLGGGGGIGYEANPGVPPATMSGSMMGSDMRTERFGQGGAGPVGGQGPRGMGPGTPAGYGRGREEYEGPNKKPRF
Chain of UniProt P51532 (P51532 whole entry, one chain of several): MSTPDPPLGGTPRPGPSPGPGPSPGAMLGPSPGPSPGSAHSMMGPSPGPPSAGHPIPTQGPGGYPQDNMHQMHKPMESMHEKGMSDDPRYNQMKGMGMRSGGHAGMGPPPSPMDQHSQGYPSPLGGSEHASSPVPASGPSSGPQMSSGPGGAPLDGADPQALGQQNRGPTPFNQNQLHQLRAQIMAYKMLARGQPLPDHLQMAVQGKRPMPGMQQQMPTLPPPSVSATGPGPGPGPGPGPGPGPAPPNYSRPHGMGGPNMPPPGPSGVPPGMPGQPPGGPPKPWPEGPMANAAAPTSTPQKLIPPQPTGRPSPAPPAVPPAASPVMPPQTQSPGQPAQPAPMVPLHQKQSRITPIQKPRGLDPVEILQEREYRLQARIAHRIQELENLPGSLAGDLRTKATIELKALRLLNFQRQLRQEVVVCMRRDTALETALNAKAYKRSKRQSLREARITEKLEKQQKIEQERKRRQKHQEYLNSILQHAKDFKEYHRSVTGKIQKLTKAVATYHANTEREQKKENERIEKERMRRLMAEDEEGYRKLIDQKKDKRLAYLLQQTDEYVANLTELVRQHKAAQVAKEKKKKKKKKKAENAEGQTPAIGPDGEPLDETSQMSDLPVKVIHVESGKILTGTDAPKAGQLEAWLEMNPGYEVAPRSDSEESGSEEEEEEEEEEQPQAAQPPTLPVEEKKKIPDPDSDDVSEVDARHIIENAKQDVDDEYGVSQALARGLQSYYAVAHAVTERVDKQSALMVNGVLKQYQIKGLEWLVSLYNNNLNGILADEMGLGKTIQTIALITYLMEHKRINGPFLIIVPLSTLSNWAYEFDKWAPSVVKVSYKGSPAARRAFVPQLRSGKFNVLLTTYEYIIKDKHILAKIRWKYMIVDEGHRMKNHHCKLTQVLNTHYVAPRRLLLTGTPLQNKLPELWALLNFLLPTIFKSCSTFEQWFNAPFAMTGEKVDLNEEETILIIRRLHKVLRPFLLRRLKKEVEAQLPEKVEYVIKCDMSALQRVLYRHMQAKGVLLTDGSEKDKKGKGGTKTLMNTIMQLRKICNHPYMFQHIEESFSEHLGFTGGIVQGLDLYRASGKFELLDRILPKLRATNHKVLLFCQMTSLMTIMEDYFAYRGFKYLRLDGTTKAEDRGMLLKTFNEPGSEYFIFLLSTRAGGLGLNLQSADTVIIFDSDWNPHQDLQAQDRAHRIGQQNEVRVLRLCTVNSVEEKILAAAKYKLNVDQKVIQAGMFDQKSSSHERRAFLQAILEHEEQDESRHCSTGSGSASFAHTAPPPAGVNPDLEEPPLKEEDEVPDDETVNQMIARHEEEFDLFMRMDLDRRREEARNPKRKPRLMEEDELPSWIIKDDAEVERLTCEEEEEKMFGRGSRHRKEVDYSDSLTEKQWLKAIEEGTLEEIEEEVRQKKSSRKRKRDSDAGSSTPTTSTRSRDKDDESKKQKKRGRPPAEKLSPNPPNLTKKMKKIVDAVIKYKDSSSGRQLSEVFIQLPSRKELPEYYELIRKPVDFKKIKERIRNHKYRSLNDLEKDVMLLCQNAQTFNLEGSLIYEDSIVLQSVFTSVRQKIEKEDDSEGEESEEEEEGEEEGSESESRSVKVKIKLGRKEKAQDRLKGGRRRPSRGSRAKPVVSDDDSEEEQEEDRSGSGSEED
Chain of UniProt O60830 (O60830 whole entry, one chain of several): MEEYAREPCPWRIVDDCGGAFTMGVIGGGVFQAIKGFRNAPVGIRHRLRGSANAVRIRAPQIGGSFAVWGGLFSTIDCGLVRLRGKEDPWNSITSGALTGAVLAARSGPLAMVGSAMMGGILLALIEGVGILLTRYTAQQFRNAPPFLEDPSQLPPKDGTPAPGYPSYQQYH

Target	NP40-soluble protein abundance (concentration: 0.1mM)	NP40-soluble protein abundance (concentration: 0.5mM)	NP40-soluble protein abundance (concentration: 1mM)	NP40-soluble protein abundance (concentration: 2mM)	NP40-soluble protein abundance (concentration: 4mM)	NP40-soluble protein abundance (concentration: 6mM)	NP40-soluble protein abundance (concentration: 8mM)	NP40-soluble protein abundance (concentration: 10mM)
UniProt O60830|O60830-2|V9GYS0	1.82 ± 0.63	1 ± 0.039	0.957 ± 0.15	1.01 ± 0.13	1 ± 0.11	0.969 ± 0.13	0.942 ± 0.051	0.955 ± 0.045
K7EPN2|P22830|P22830-2 (UniProt P22830)	1.06 ± 0.013	1.06 ± 0.034	0.972 ± 0.015	0.945 ± 0.055	0.958 ± 0.039	0.939 ± 0.03	0.928 ± 0.043	0.885 ± 0.05
UniProt O00567	1.05 ± 0.035	1.03 ± 0.046	1.1 ± 0.087	1.23 ± 0.075	1.55 ± 0.12	1.75 ± 0.12	2.06 ± 0.14	2.48 ± 0.13
UniProt O75143|O75143-2|O75143-5	0.993 ± 0.038	0.996 ± 0.042	1.01 ± 0.065	1.02 ± 0.081	0.967 ± 0.024	0.959 ± 0.088	0.937 ± 0.058	0.947 ± 0.041
J3KQL8|Q9BQE5 (UniProt Q9BQE5)	0.987 ± 0.019	1.01 ± 0.041	0.984 ± 0.054	0.956 ± 0.058	0.917 ± 0.044	0.982 ± 0.05	0.957 ± 0.045	0.928 ± 0.051
PARP1 (UniProt P09874)	1.02 ± 0.026	1.05 ± 0.034	1.05 ± 0.033	1.15 ± 0.052	1.31 ± 0.069	1.43 ± 0.054	1.47 ± 0.043	1.5 ± 0.028
POLR2E (UniProt P19388)	1.06 ± 0.11	1.09 ± 0.11	1.15 ± 0.16	1.19 ± 0.18	1.22 ± 0.18	1.19 ± 0.19	1.16 ± 0.16	1.11 ± 0.16
UniProt O95793|O95793-2	0.997 ± 0.045	1.02 ± 0.044	1.1 ± 0.079	1.18 ± 0.076	1.33 ± 0.11	1.42 ± 0.13	1.54 ± 0.2	1.82 ± 0.31
H7BYN4|Q02241|Q02241-2|Q02241-3 (UniProt Q02241)	1.1 ± 0.048	1.03 ± 0.036	1.0707 ± 0.00082	1.09 ± 0.021	1.114 ± 0.0076	1.13 ± 0.046	1.12 ± 0.084	1.09 ± 0.041
RPL21 (UniProt P46778)	0.981 ± 0.092	1 ± 0.082	1.05 ± 0.12	1.01 ± 0.14	0.914 ± 0.2	0.856 ± 0.19	0.72 ± 0.22	0.971 ± 0.23
UniProt P38159|P38159-2	1.02 ± 0.048	1.02 ± 0.027	1.18 ± 0.036	1.29 ± 0.043	1.47 ± 0.052	1.65 ± 0.1	1.8 ± 0.15	2.04 ± 0.32
HMGN4 (UniProt O00479)	1.08 ± 0.057	1.06 ± 0.12	1.02 ± 0.12	1.31 ± 0.04	1.83 ± 0.15	2.26 ± 0.16	1.51 ± 0.74	4.79 ± 0.19
PSMB4 (UniProt P28070)	0.926 ± 0.12	1.01 ± 0.11	0.939 ± 0.11	1.04 ± 0.14	1.05 ± 0.21	1.03 ± 0.22	0.945 ± 0.14	0.976 ± 0.14
AKR1A1 (UniProt P14550)	0.93 ± 0.035	0.912 ± 0.034	0.888 ± 0.04	0.876 ± 0.037	0.873 ± 0.047	0.849 ± 0.04	0.831 ± 0.088	0.825 ± 0.08
UniProt P30622|P30622-1	0.996 ± 0.068	1 ± 0.086	1.01 ± 0.08	0.97 ± 0.11	0.953 ± 0.076	0.954 ± 0.069	1 ± 0.088	1.01 ± 0.11
UniProt P09564	1.03 ± 0.2	0.908 ± 0.048	1.09 ± 0.19	0.942 ± 0.15	1.02 ± 0.13	0.977 ± 0.15	1 ± 0.17	0.932 ± 0.14
UniProt P04150|P04150-10|P04150-2|P04150-3|P04150-5|P04150-6|P04150-7|P04150-8|P04150-9|P04150-11|P04150-12|P04150-13	0.899 ± 0.13	0.946 ± 0.032	1.14 ± 0.072	1.07 ± 0.029	1.01 ± 0.043	0.999 ± 0.055	1.02 ± 0.046	1.05 ± 0.069
H7C0Q6|Q9C037|Q9C037-2|Q9C037-3 (UniProt Q9C037)	1.08 ± 0.076	1.037 ± 0.0073	1.03 ± 0.068	0.998 ± 0.052	0.968 ± 0.069	0.981 ± 0.063	0.979 ± 0.07	0.918 ± 0.074
UniProt P23025|F2Z2T2	1.07 ± 0.044	1.08 ± 0.049	1.21 ± 0.054	1.02 ± 0.1	1.05 ± 0.074	1.08 ± 0.14	1.12 ± 0.028	1.08 ± 0.097
UniProt O75400|O75400-2|O75400-3	1.02 ± 0.05	1.11 ± 0.036	1.23 ± 0.083	1.25 ± 0.076	1.37 ± 0.21	1.52 ± 0.24	1.81 ± 0.37	1.89 ± 0.41
GM2A (UniProt P17900)	0.851 ± 0.015	0.931 ± 0.022	0.876 ± 0.013	0.923 ± 0.1	0.853 ± 0.042	0.859 ± 0.013	0.856 ± 0.12	0.927 ± 0.067
UniProt O95758-2|O95758-6|O95758|O95758-1|O95758-4|O95758-5|O95758-7	1.02 ± 0.074	0.974 ± 0.052	1.02 ± 0.064	1.05 ± 0.11	0.994 ± 0.088	0.972 ± 0.05	0.959 ± 0.058	0.951 ± 0.038
UniProt P51532|P51532-2|P51532-3|P51532-4|P51532-5|Q9HBD4	1.016 ± 0.0073	1.07 ± 0.045	1.1 ± 0.083	1.15 ± 0.13	1.19 ± 0.15	1.2 ± 0.17	1.24 ± 0.23	1.21 ± 0.21
UniProt O43760|O43760-2	0.957 ± 0.086	0.909 ± 0.12	0.911 ± 0.076	0.915 ± 0.083	0.908 ± 0.088	0.852 ± 0.11	0.843 ± 0.15	0.884 ± 0.091
UniProt O60488|O60488-2|D6RD96	1.02 ± 0.028	1.08 ± 0.053	0.9363 ± 0.0046	0.939 ± 0.066	0.908 ± 0.045	0.905 ± 0.049	0.894 ± 0.039	0.843 ± 0.086
ZKSCAN1 (UniProt P17029)	0.9748 ± 0.0051	0.986 ± 0.034	0.987 ± 0.047	0.958 ± 0.024	0.963 ± 0.015	0.978 ± 0.026	1 ± 0.075	0.993 ± 0.041
SFPQ (UniProt P23246)	0.998 ± 0.053	0.989 ± 0.086	1.03 ± 0.13	1.23 ± 0.14	1.61 ± 0.22	1.85 ± 0.28	2 ± 0.35	2.04 ± 0.36
UniProt P25705|P25705-2	0.981 ± 0.022	1.04 ± 0.057	0.998 ± 0.062	1.01 ± 0.087	0.986 ± 0.088	1.03 ± 0.11	1.01 ± 0.11	0.995 ± 0.098
UniProt P49588|P49588-2	0.95 ± 0.017	0.981 ± 0.025	0.928 ± 0.032	0.895 ± 0.034	0.876 ± 0.043	0.905 ± 0.041	0.877 ± 0.04	0.848 ± 0.052
H2AFX (UniProt P16104)	0.94 ± 0.014	0.955 ± 0.036	1.07 ± 0.068	1.13 ± 0.075	1.2 ± 0.088	1.48 ± 0.16	1.44 ± 0.13	2.26 ± 0.46
